A short description of assay [1]: AP1 Signaling Pathway (AID 357). Note: % is set by controls: 0 for no effect and ±100 for the full control effect. Particulars: ME-180 AP-1-bla reporter, EGF-induced, beta-lactamase ratio, 5 h. The method in brief: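 Read-out was the 460nm/530nm emission ratio (excitation 405nm) after CCF4 loading for 2.5 hours at room temperature. Cells carried an AP-1-driven beta-lactamase reporter, were stimulated with EC50 EGF plus compound for 5 hours, and AC50 values came from titrations.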

In assay [2] the target is Cytochrome P450 1A2 (Homo sapiens) (UniProt P05177). The assay is described as follows: p450-cyp1a2 (AID 410; calls by dose curve;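 note: -100% = full effect of reference inhibitor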). The conditions noted are these: recombinant CYP1A2, luciferin-ME demethylation, luminescence; series mostly up to 57 µM. The method in brief:
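O-Demethylation of luciferin 6' methyl ether by human CYP1A2 is monitored as luciferase luminescence. Substrate sits at Km (100uM); enzyme is 20nM. Values are scaled to 57 uM furafylline as maximal inhibition.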

In assay [3] the target is Glucocorticoid receptor (Homo sapiens) (UniProt P04150). Briefly: GR-GFP Redistribution (AID 450;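 active = compounds whose dose series gives a full or clear partial fitted curve of increased nuclear translocation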; note: potency is the fitted concentration of half-maximal effect). The conditions noted are these: U2OS GR-GFP nuclear translocation, laser cytometry, 2 h.
For assay [4] the target is unchanged. Briefly: GR-EFC Redistribution (AID 451; calls by dose curve; note: potency is the fitted concentration of half-maximal effect). Particulars: CHO-K1 GR-EFC translocation, beta-gal luminescence, 2 h. The essentials:
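CHO-K1 cells stably expressing nuclear-localized β-gal enzyme acceptor and GR fused C-terminally to the enzyme donor fragment; ligand-driven nuclear translocation restores β-gal by complementation. Compounds titrated up to 46 uM final, 2 h at 37 °C; luminescence read.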

Assay [5] addresses Mitogen-activated protein kinase 10 (Mus musculus) (UniProt Q61831). The assay is described as follows: JNK3 AlphaScreen Assay (AID 530).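 Note: kinase came from lysate of stimulated human HepG2 cells; % is set by controls: 0 for no effect and ±100 for the full control effect.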 Particulars: JNK3 lysate, c-Jun phosphorylation; series mostly up to 57.1 µM. The essentials: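 Phosphorylation of biotinylated GST-cJun(1-79) at Ser73 is measured by AlphaScreen proximity luminescence. Enzyme is JNK3 in HepG2 lysates activated with interleukin-1beta and tumor necrosis factor alpha; ATP is 10 uM final.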
(Alpha assays give light when donor and acceptor beads are brought close together.)

The nature of assay [6]: Stat Signaling Pathway (AID 446).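 Note: ME-180 cervical cancer cells given 40 pM IL-6 alongside compound; SIE-controlled beta-lactamase reporter measured as 460/530 nm FRET emission ratio; % is set by controls: 0 for no effect and ±100 for the full control effect.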 Particulars: ME-180 (cervical carcinoma) SIE beta-lactamase reporter, IL-6 stimulated, 5 h; series mostly up to 17.2 µM. The method in brief:
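Overnight-plated ME-180 cells bearing a STAT Inducible Element beta-lactamase reporter; 5 h co-exposure to compound and 40 pM IL-6; values normalized to 300 pM IL-6 and 125 nM JAK inhibitor controls.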

Assay [7] in a line: NFAT Signaling Pathway (AID 444).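 Note: carbachol stimulus at about its EC50 of 1 µM final; % is set by controls: 0 for no effect and ±100 for the full control effect.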 Particulars: Jurkat NFAT-bla M1, carbachol, beta-lactamase ratio, 5 h. The essentials: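 Jurkat cells carrying an NFAT-driven β-lactamase reporter and co-transfected muscarinic M1 receptor were treated with compound plus carbachol (1 uM final, an EC50 level) for 5 h at 37 °C. CCF4 loading followed for 1 h at RT; 460/530 nm ratio gave %activity.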

Assay [8] in a line: Cell Viability - BJ (AID 421; calls by dose curve;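 note: potency is the fitted concentration of half-maximal effect; cells exposed to compound for 40 hours at 37 °C before readout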). Particulars: BJ fibroblast viability, qHTS. The essentials:
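Quantitative HTS: ATP depletion in BJ cells after 40 hr compound exposure in complete culture medium, detected with CellTiter-Glo; AC50 from standard Hill fits.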
Background: Quantitative high-throughput screening tests each substance at several concentrations.

The nature of assay [9]: Cell Viability - Jurkat (AID 426;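 active = dose-dependent loss of cell ATP signal giving a full or clear fitted curve, ranked by lower potency value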;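 note: potency is the fitted concentration of half-maximal effect; cells exposed to compound for 40 hours at 37 °C before ATP read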). Particulars: qHTS. The essentials: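 Cells of the human T-cell leukemia line Jurkat (E6-1) are seeded at 5000 per well, treated with compound across a concentration range for 40 hours at 37 °C, then lysed with CellTiter-Glo; luminescence reports ATP.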
Assay [10] can be described thus: Cell Viability - Hek293 (AID 427;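 active = compounds whose dose-response curve shows a full or clear partial loss of cell viability, called from curve shape rather than a numeric limit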;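 note: potency is the fitted concentration of half-maximal effect; cells exposed to compound for 40 hours at 37 °C before reading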). The conditions noted are these: qHTS. The essentials:
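AC50 values derive from Hill-modelled concentration-response of ATP-based luminescence, normalized between DMSO-only and 100 uM tamoxifen controls. Cells were exposed in complete culture medium for 40 hr at 37 °C before detection.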

Assay [11] is described as follows: Cell Viability - HepG2 (AID 433; calls by dose curve;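 note: potency is the fitted concentration of half-maximal effect; potency for ATP loss meaning cytotoxicity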). Particulars: qHTS. The method in brief: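 In this qHTS format, a 40 h, 37 °C compound incubation of HepG2 cells in complete medium precedes a 20 min CellTiter-Glo step at room temperature. Tamoxifen and doxorubicin serve as positive controls; Hill-equation fits yield AC50.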
Assay [12] is described as follows: Cell Viability - MRC5 (AID 434; calls by dose curve;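 note: potency is the fitted concentration of half-maximal effect; potency reflects cytotoxicity seen as loss of intracellular ATP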). The conditions noted are these: MRC5 lung fibroblast viability, qHTS. The method in brief: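 Decrease in intracellular ATP, quantified by luciferase light output, reflects compound toxicity toward MRC5 cells exposed for 40 hr in complete culture medium. Concentration-response curves, scaled between DMSO and 100 uM tamoxifen, gave AC50 values.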

Assay [13] is described as follows: Cell Viability - SK-N-SH (AID 435; calls by dose curve;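 note: potency is the fitted concentration of half-maximal effect; compound exposure lasted 40 h at 37 °C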). Particulars: SK-N-SH neuroblastoma cell viability qHTS. The method in brief:
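Human neuroblastoma line, 40 h exposure at 37 °C, ATP quantified via luciferase luminescence; DMSO and 100 uM tamoxifen define 0 and 100% inhibition for AC50 fitting.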

A short description of assay [14]: Cell Viability - N2a (AID 540; active = well fitted curve in the direction sought with a large enough effect; an effect the other way counts as inactive or inconclusive;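 note: plate controls were DMSO alone for no effect and tamoxifen control for full effect; nearly all actives have a fitted effect of over 45% in size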). The conditions noted are these: N2a mouse neuroblastoma cell viability; series mostly up to 92.2 µM. The essentials:
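Cytotoxicity was scored as loss of cellular ATP in N2a cells, a mouse neuroblastoma line. Compounds are applied in a qHTS concentration series for 40 hr at 37 °C.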

A short description of assay [15]: Cell Viability - NIH 3T3 (AID 541; active = well fitted curve in the direction sought with a large enough effect; an effect the other way counts as inactive or inconclusive;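 note: plate controls were DMSO alone for no effect and tamoxifen positive control for full effect; nearly all actives have a fitted effect of over 25% in size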). The conditions noted are these: NIH 3T3 cell viability, qHTS; activity change, negative = cytotoxicity: at 92.2 µM (top of the series). The essentials:
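Cells seeded at 1000/well, rested 5 hr at 37 °C, then dosed and incubated 40 hr at 37 °C. CellTiter-Glo added, 20 min room temperature, luminescence read. AC50 by Hill fit.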

Assay [16] is described as follows: Cell Viability - HUV-EC-C (AID 542; active = well fitted curve in the direction sought with a large enough effect; an effect the other way counts as inactive or inconclusive; note: % is set by controls: 0 for no effect and ±100 for the full control effect; nearly all actives have a fitted effect of over 35% in size). The conditions noted are these: HUV-EC-C endothelial cell viability, qHTS; series mostly up to 92.2 µM. The method in brief:
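Cells were seeded at 1000 per well and incubated 5 hr at 37 °C before compound addition. After 40 hr at 37 °C, CellTiter-Glo reagent was added for 20 min and luminescence read. AC50 values came from Hill-equation modelling.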

Assay [17] is described as follows: Cell Viability - H-4-II-E (AID 543; active = well fitted curve in the direction sought with a large enough effect; an effect the other way counts as inactive or inconclusive; note: % is set by controls: 0 for no effect and ±100 for the full control effect; nearly all actives have a fitted effect of over 35% in size). Particulars: H-4-II-E rat hepatoma viability; series mostly up to 92.2 µM. The essentials:
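Cells seeded at 1500 per well and rested 5 hr; compounds added; 40 hr incubation at 37 °C; CellTiter-Glo added, 20 min at room temperature; luminescence read. Hill-equation fits gave AC50.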

A short description of assay [18]: Cell Viability - SH-SY5Y (AID 544; active = well fitted curve in the direction sought with a large enough effect; an effect the other way counts as inactive or inconclusive;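 note: 0% = DMSO alone and -100% = 100 µM tamoxifen; nearly all actives have a fitted effect of over 55% in size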). The conditions noted are these: SH-SY5Y neuroblastoma cell viability; series mostly up to 92.2 µM. The essentials:
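Cells were plated at 1500 per well and allowed 5 hr at 37 °C. Compounds were added across a concentration range and incubated 40 hr at 37 °C. CellTiter-Glo was added for 20 min at room temperature before luminescence reading.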

A short description of assay [19]: Cell Viability - Mesenchymal (AID 546; active = well fitted curve in the direction sought with a large enough effect; an effect the other way counts as inactive or inconclusive;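 note: cells exposed to compound for 40 hours before reading; 0% = DMSO only and -100% = 100 µM tamoxifen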). The conditions noted are these: mesenchymal cells viability, qHTS; activity change, negative = cytotoxicity: at 91.7 µM (top of the series). The essentials:
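In this qHTS cytotoxicity format, glomerulus-derived human mesenchymal kidney cells received compound for 40 hr, then luciferase-based ATP quantitation. Concentration-response data were fitted with the Hill equation.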

Values joined by “and” are separate entries in the source; they are usually repeats but may differ in a detail not shown here. Equal values may be shown once. Results filed as inconclusive are left out. Active and inactive are the calls of the source. Unless noted, calls come from the whole dose curve; as a rule, active = well fitted curve in either direction with a large enough effect (not every such curve was filed as active); inconclusive = small, poorly fitted or top-dose-only effect, or another doubt; inactive = flat fitted curve, though single readings scatter.

We go through ten molecules from PubChem BioAssay (NCATS).

Sequence of Cytochrome P450 1A2 (Homo sapiens) (P05177 whole entry, looked up): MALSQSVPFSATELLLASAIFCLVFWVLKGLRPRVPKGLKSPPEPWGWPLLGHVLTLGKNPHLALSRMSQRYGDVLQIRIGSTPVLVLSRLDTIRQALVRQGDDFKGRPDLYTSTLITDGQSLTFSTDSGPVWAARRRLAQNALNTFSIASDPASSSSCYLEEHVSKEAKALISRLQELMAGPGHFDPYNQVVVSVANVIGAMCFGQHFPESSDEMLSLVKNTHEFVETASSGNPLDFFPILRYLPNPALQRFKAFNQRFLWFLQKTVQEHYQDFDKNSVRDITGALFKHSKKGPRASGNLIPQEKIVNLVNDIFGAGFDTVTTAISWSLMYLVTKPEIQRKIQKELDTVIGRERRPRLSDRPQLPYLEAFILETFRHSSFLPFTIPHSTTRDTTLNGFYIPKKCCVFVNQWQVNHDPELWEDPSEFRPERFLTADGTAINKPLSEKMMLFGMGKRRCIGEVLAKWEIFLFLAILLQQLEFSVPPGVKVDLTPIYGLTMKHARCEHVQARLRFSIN
Sequence of Glucocorticoid receptor (Homo sapiens) (P04150 whole entry, looked up): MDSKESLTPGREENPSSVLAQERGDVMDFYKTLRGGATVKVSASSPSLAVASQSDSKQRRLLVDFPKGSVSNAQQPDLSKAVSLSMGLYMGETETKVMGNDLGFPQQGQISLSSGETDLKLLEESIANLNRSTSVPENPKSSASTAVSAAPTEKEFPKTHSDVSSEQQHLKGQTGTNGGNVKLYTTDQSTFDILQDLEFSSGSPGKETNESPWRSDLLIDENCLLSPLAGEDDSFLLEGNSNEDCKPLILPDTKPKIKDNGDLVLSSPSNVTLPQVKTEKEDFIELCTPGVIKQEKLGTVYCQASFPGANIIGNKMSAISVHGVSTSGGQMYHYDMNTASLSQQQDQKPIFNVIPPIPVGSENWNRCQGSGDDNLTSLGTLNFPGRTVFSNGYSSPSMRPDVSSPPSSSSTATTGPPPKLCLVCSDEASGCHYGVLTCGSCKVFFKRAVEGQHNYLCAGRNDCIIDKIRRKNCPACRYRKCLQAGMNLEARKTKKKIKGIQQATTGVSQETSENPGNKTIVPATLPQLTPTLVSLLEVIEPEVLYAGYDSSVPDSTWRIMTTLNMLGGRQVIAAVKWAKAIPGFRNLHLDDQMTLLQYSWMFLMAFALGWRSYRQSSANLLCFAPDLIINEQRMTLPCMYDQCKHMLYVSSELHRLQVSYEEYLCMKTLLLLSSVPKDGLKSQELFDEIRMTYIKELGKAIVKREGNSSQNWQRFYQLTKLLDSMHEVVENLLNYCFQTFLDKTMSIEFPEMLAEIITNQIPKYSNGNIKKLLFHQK

Regarding `CCCN(CCC)CCc1cccc2c1CC(=O)N2`, the activity change, negative = inhibition in [1] (at 38 µM (top of the series)) is 3.44% (inactive). Further, the Potency result in [2] and in assay [5] was “inactive” each time. Moreover, the Potency in [3] and in [4] was > 46 µM (inactive) each time.
On to `COc1ccc([C@@H]2Sc3ccccc3N(CCN(C)C)C(=O)[C@@H]2OC(C)=O)cc1`, for which the activity change, negative = inhibition in assay [1] (at 17.2 µM (top of the series)) is 23.2% (inactive). The Potency entry in assay [2] was “inactive”. For the same molecule, the Potency in assay [3] is > 46 µM (inactive) and > 20.6 µM (inactive); in assay [4] it was > 46 µM (inactive).
For `CCNC(=O)N1CCN(CCCC(c2ccc(F)cc2)c2ccc(F)cc2)CC1`, the activity change, negative = inhibition in [1] (at 38 µM (top of the series)) is 1.34% (inactive). Further, the molecule was called inactive in [6]. Also, the Potency in assay [3] and in assay [4] was > 46 µM (inactive) throughout. The Potency result in [5] is “inactive”.
Consider `CC(=O)OC(C)C[N+](C)(C)C` (stereo not given), for which the activity change, negative = inhibition in [1] (at 17.2 µM (top of the series)) is 11.1% (inactive). Also, the call in assay [6] was inactive. Also, in assay [3], the Potency is > 20.6 µM (inactive).
Take `CC(=O)OCC1=C(C(=O)O)N2C(=O)[C@@H](NC(=O)Cc3cccs3)[C@H]2SC1`: the activity change, negative = inhibition in assay [1] (at 17.2 µM (top of the series)) is -3.26% (inactive); in assay [7] (at 17.2 µM (top of the series)) it was 0.294% (inactive). In addition, in assay [6], the call was inactive. Also, in assay [3], the Potency was > 20.6 µM (inactive).
For the molecule `Fc1ccc(C(c2ccc(F)cc2)N2CCN(C/C=C/c3ccccc3)CC2)cc1`, the activity change, negative = inhibition was -10.9% (inactive) in assay [1] (at 17.2 µM (top of the series)) and -88.5% (active) in assay [7] (at 17.2 µM (top of the series)). Besides, in assay [6], the outcome was inactive. Moreover, in [3], the Potency was > 20.6 µM (inactive).
With `CCOC(=O)C1=C(C)NC(C)=C(C(=O)OC)C1c1cccc(Cl)c1Cl` (stereo not given), in assay [1] (at 17.2 µM (top of the series)), the activity change, negative = inhibition was -7.25% (inactive). Also, the outcome in assay [6] was inactive. Moreover, the Potency in assay [3] is > 20.6 µM (inactive).
Consider `COc1ccc(CN(CCN(C)C)c2ccccn2)cc1`, for which the Potency result in [2], in [5], in [16], in assay [17], in assay [18] and in assay [19] was “inactive” in each case. Further, the Potency in [8], in assay [9], in assay [10], in [11], in assay [12] and in [13] was > 92 µM (inactive) in each case. The Potency in assay [3] is > 46 µM (inactive) and > 20.6 µM (inactive); in assay [4], > 46 µM (inactive) and > 20.6 µM (inactive). For the same molecule, the activity change, negative = inhibition in assay [7] (at 17.2 µM (top of the series)) was -25.9% (inactive) and -22.5% (inactive); in assay [7] (at 38 µM (top of the series)), -21.9% (inactive). Further, the molecule was classed as inactive in assay [6] and in assay [14]. Further, the activity change, negative = cytotoxicity in assay [15] is -13.1% (inactive).
As for `C[C@]12CCC(=O)C=C1CC[C@@H]1[C@@H]2C(=O)C[C@@]2(C)[C@H]1CC[C@]2(O)C(=O)CO`, the activity change, negative = inhibition in [1] (at 17.2 µM (top of the series)) is 7.64% (inactive); in assay [7] (at 17.2 µM (top of the series)), -6.84% (inactive). Moreover, in assay [6], the result was inactive. Moreover, in [3], the Potency is 0.818 µM (active).
Take `CCCN(CCC)C(=O)C(CCC(=O)O)NC(=O)c1ccccc1` (stereo not given): the activity change, negative = inhibition in [1] (at 17.2 µM (top of the series)) was 1.43% (inactive); in assay [7] (at 17.2 µM (top of the series)), -1.88% (inactive). The outcome in [6] was inactive. Further, in assay [3], the Potency was > 20.6 µM (inactive).
